Data as given in PubChem BioAssay (NCATS).

What was measured:
[1] = qHTS profiling for inhibitors of Plasmodium falciparum (3D7) proliferation (AID 743322);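 also: infected erythrocytes exposed to compound for 72 h before lysis; 100% = DMSO vehicle wells and 0% = 0.29 µM artemisinin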; conditions: P. falciparum 3D7 proliferation; at 28.7 µM (top of the series)
Method in brief: (§1)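 Parasite DNA was quantified by SYBR Green I fluorescence (ex 485, em 535 nm) after overnight lysis in saponin/Triton buffer at room temperature. Cultures at 0.3% parasitemia and 2.5% hematocrit were first exposed to compound for 72 h at 37 C; signals were normalised to artemisinin (0.29 uM) and vehicle wells.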

[2] = qHTS profiling for inhibitors of Plasmodium falciparum (DD2) proliferation (AID 743323); conditions: lower = more inhibition; at 28.7 µM (top of the series)
Method in brief: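 P. falciparum Dd2-infected erythrocytes (0.3% parasitemia, 2.5% hematocrit) exposed 72 h at 37 C, 5% CO2. Lysis with SYBR Green, overnight at room temperature, fluorescence 485/535 nm; normalized to 0.29 uM artemisinin and DMSO.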

[3] = qHTS profiling for inhibitors of Plasmodium falciparum (HB3) proliferation (AID 743324); conditions: Plasmodium falciparum HB3 blood-stage proliferation; at 28.7 µM (top of the series);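 also: 100% = DMSO vehicle wells and 0% = artemisinin-treated control wells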
Method in brief: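 SYBR Green fluorescence (485 ex/535 em) of lysed cultures, incubated overnight at room temperature in the dark, quantifies parasite DNA. Infected erythrocytes at 0.3% parasitemia and 2.5% hematocrit were exposed 72 h; values normalized to DMSO and 0.29 uM artemisinin controls.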

[4] = qHTS profiling of the MIPE4 collection as inhibitors of Plasmodium falciparum (3D7) proliferation (AID 743344);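 also: scaled between DMSO vehicle wells and 0.29 µM artemisinin as full inhibition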; conditions: P. falciparum 3D7 in erythrocytes, SYBR Green DNA fluorescence, 72 h; at 28.5 µM (top of the series) unless noted
Method in brief: as §1

[5] = qHTS profiling of the MIPE4 collection as inhibitors of Plasmodium falciparum (DD2) proliferation (AID 743345); conditions: P. falciparum Dd2 in erythrocytes, SYBR Green DNA, 72 h; at 28.5 µM (top of the series) unless noted
Method in brief: as §1

[6] = qHTS profiling of the MIPE4 collection as inhibitors of Plasmodium falciparum (HB3) proliferation (AID 743347);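 also: plate controls were DMSO vehicle wells for no effect and artemisinin wells for full effect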; conditions: P. falciparum HB3 in erythrocytes, SYBR Green DNA, 72 h; at 28.5 µM (top of the series) unless noted
Method in brief: as §1

[7] = High-throughput drug toxicity screening in the BPDCN cell line Gen2.2 (AID 1224824); conditions: Gen2.2 BPDCN cells; at 45.8 µM (top of the series) unless noted;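 also: cells exposed to compounds for 48 h before reading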
Method in brief: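 Gen2.2, 500 cells/well, phenol red-free RPMI/10% FBS/Pen-Strep; 48 h cpd, 37 °C/5% CO2; CTG lum, 15 min RT. Norm: DMSO = 100%, bortezomib 9.2 uM final = 0%.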

[8] = High-throughput drug toxicity screening in the BPDCN cell line Cal-1 (AID 1224825); conditions: Cal-1 BPDCN cell viability, qHTS; at 45.8 µM (top of the series) unless noted;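 also: cells exposed to compounds for 48 h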
Method in brief: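 Percent activity derived from CellTiter-Glo luminescence, scaling DMSO to 100% and 9.2 uM final bortezomib to 0%. BPDCN Cal-1 cells (500/well, RPMI plus 10% FBS) incubated with compounds 48 hours at 37C before reading.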

[9] = qHTS profiling of the MIPE4 collection as inhibitors of Plasmodium falciparum (DD2) proliferation (Rep 2) (AID 743346); conditions: P. falciparum Dd2 in erythrocytes, SYBR Green DNA, 72 h; at 28.5 µM (top of the series) unless noted
Method in brief: as §1

SMILES | remaining parasite growth % (stronger effect = lower value) [1] [%] | activity, percent of control [2] [%] | remaining proliferation (% of control), lower = more inhibition [3] [%] | parasite growth, % of DMSO control [4] [%] | parasite growth remaining, % of DMSO control (lower = more inhibition) [5] [%] | growth, % of control [6] [%] | cell viability, % of control (lower = more cytotoxic) [7] [%] | viability (% of control) [8] [%] | parasite growth, % of control (lower = inhibition) [9] [%]
Nc1ccc(C(=O)c2cc3c(ccc4ccccc43)[nH]2)cc1 | 114 | 98.8 | 99.1 | 292 | 83.6 | 409 | 66.8 | 8.09 | –
CC[C@H]1CN2CCc3cc(OC)c(OC)cc3[C@H]2C[C@@H]1C[C@@H]1NCCc2cc(OC)c(OC)cc21 | – | – | – | 4.96 | 6.45 | 3.29 | 8.8 | 6.78 | 7.29
COCCn1c2c([n+](Cc3cnccn3)c1C)C(=O)c1ccccc1C2=O | -1.59 | -0.193 | -1.98 | 9.02 | 6.3 | 6.61 | 9.73 | 3.5 | 11.6
COC(=O)[C@]12CCC(C)(C)C[C@@H]1[C@@H]1C(=O)C=C3[C@@]4(C)C=C(C#N)C(=O)C(C)(C)[C@@H]4CC[C@@]3(C)[C@]1(C)CC2 | 0.25 | 0.779 | 2.29 | – | 7.23 | 11.3 | 3.73 | 2.87 | 25.5
CCOc1cc2ncc(C#N)c(Nc3ccc(F)c(Cl)c3)c2cc1NC(=O)C=CCN(C)C | -0.461 | 3.39 | 0.199 | 8.27 | 7.41 | 4.45 | 17.3 | 9.88 | –
Cc1ccc(C(=O)Nc2cccc(C(F)(F)F)c2)cc1-c1ccc2nc(NCCN3CCOCC3)ncc2c1 | -2.64 | 0.812 | -1.12 | 6.03 | 7.55 | 8.15 | 11.1 | 5.9 | 22.9
C=C1C(=CC=C2CCC[C@]3(C)[C@@H]([C@H](C)C=C[C@H](C)C(C)C)CC[C@@H]23)C[C@@H](O)C[C@@H]1O | 88.6 | 102 | 92.2 | 6.24 | – | 9.22 | 104 | 5.8 | 7.88
CCN(CC)CCCCNc1ncc2cc(-c3cc(OC)cc(OC)c3)c(NC(=O)NC(C)(C)C)nc2n1 | -0.484 | 1.21 | 0.178 | 5.7 | – | 5.53 | 4.8 | 1.79 | 8
